# Source: PubChem BioAssay (NCATS)
# A number with no mark means an inactive call. Records with an inconclusive call do not appear. Active and inactive are the calls of the source. Unless noted, calls follow the shape of the dose curve; as a rule, active = well fitted curve in the direction sought with a large enough effect; inconclusive = small, poorly fitted or top-dose-only effect, or another doubt; inactive = no such curve, though single readings can be large; an effect the other way counts as inactive or inconclusive.
# Legend:
# [1] = biological target: Cytochrome P450 1A2 (Homo sapiens) (UniProt P05177); assay: p450-cyp1a2 (AID 410; calls by dose curve; also: potency is read from the fitted curve at half-maximal effect;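 as to activity change, negative = inhibition: -100% = full effect of reference inhibitor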)
# Outline: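 Inhibition was calculated relative to 57 uM furafylline (full inhibition). The reaction used human CYP1A2 at 20nM with Luciferin-ME at its Km, 100uM, driven by an NADPH-regenerating system for 60 min at room temperature.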
# [2] = biological target: Glucocorticoid receptor (Homo sapiens) (UniProt P04150); assay: GR-GFP Redistribution (AID 450;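 active = compounds whose dose series gives a full or clear partial fitted curve of increased nuclear translocation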; also: potency is read from the fitted curve at half-maximal effect); conditions: U2OS GR-GFP nuclear translocation, laser cytometry, 2 h
# [3] = biological target: Glucocorticoid receptor (Homo sapiens) (UniProt P04150); assay: GR-EFC Redistribution (AID 451; calls by dose curve; also: potency is read from the fitted curve at half-maximal effect); conditions: CHO-K1 GR-EFC translocation, beta-gal luminescence, 2 h
# Outline: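 Translocation of GR-ED fusion to nuclear EA restores b-gal, read by luminescence after 1 h room-temperature detection. Engineered CHO-K1 biosensor cells, 1,000/well, exposed 2 h at 37 C to titrations up to 46 uM final.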
# [4] = biological target: Mitogen-activated protein kinase 10 (Mus musculus) (UniProt Q61831); assay: JNK3 AlphaScreen Assay (AID 530; active = well fitted curve in either direction with a large enough effect, not every such curve was filed as active;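 also: kinase came from lysate of stimulated human HepG2 cells; signal reports phosphorylation of biotinylated GST-cJun 1-79 at Ser73 with 10 µM ATP; % is scaled to controls: 0 for no effect and ±100 for the full control effect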)
# Outline: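 Room-temperature AlphaScreen kinase assay; pre-activated HepG2 lysate as JNK3 source, biotin-GST-cJun(1-79) substrate, 10 uM ATP, compound 15 min preincubation.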
# [5] = biological target: Cytochrome P450 3A4 (Homo sapiens) (UniProt P08684); assay: qHTS Assay for Inhibitors and Substrates of Cytochrome P450 3A4 (AID 884); also: nearly all actives have a fitted effect of over 50% in size; also: potency is read from the fitted curve at half-maximal effect
# Outline: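 20 nM human CYP3A4 with 25 uM Luciferin-PPXE (at KM) in 200 mM KPO4, preincubated 10 min with compound; NADPH regeneration started a 60 min RT reaction. Luciferin detected by luminescence, normalized to 57 uM ketoconazole as full inhibition.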
# [6] = biological target: Cytochrome P450 3A4 (Homo sapiens) (UniProt P08684); assay: qHTS Assay for Activators of Cytochrome P450 3A4 (AID 885); also: nearly all actives have a fitted effect of over 65% in size
# Outline: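 Human CYP3A4 (20 nM) with Luciferin-PPXE at 25 uM (its KM) in 200 mM KPO4; 10 min compound preincubation, then NADPH regeneration and 60 min reaction at RT. Luciferin read by luminescence; normalized to 57 uM ketoconazole full inhibition.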
# [7] = biological target: Cytochrome P450 2C19 (Homo sapiens) (UniProt P33261); assay: qHTS Assay for Inhibitors and Substrates of Cytochrome P450 2C19 (AID 899); also: potency is read from the fitted curve at half-maximal effect; nearly all actives have a fitted effect of over 60% in size
# Outline: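 5nM enzyme + 10uM Luciferin-H EGE (=KM), 50mM KPO4; cpd pin-transferred, 10 min 37C; NADPH regen, 60 min 37C; stopped w/ luciferin detection reagent, 20 min; luminescence. Normalized to 57uM ketoconazole (AC100).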
# [8] = biological target: Dual specificity protein kinase CLK4 (Homo sapiens) (UniProt Q9HAZ1); assay: qHTS Assay for Inhibitors of CDC-like Kinase 4 (ADP-Glo Assay) (AID 1771); also: nearly all actives have a fitted effect of over 70% in size; also: potency is read from the fitted curve at half-maximal effect
# Outline: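 Kinase reaction: Clk4 at 25 nM, RS repeat peptide substrate at 100 uM, ATP at 1 uM, 1 hr, room temperature. Product ADP detected as luciferase signal via ADP-Glo.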
# [9] = biological target: Ubiquitin carboxyl-terminal hydrolase 1 (Homo sapiens) (UniProt O94782); assay: Inhibitors of USP1/UAF1: Pilot qHTS (AID 504865);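 also: rhodamine fluorescence freed from ubiquitin-rhodamine substrate followed over time; top concentration of the series differs between compounds; % is scaled to controls: 0 for no effect and ±100 for the full control effect; nearly all actives have a fitted effect of over 35% in size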
# Outline: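 USP1/UAF1 complex (1nM) preincubated with compound 15 min at room temperature, then Ub-Rho substrate (150nM final) added. Fluorescence read kinetically at 480/540 nm, 6 reads every 60 seconds. Buffer: 50mM HEPES pH 7.8, 0.5mM EDTA, 0.1 mg/ml BSA, 1mM TCEP, 0.01% Tween-20.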
# [10] = Primary qHTS for small molecule stabilizers of the endoplasmic reticulum resident proteome: Secreted ER Calcium Modulated Protein (SERCaMP) assay (AID 1508630); also: % is scaled to controls: 0 for no effect and ±100 for the full control effect
# Outline: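 GLuc-SERCaMP-expressing SH-SY5Y cells, pretreated 16 h with compound, are challenged with thapsigargin to empty ER calcium stores; after 4 h, coelenterazine is added directly to the medium and luminescence is imaged.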
# [11] = biological target: Rap guanine nucleotide exchange factor 3 (Homo sapiens) (UniProt O95398); assay: Confirmatory qHTS for agonist of cAMP-regulated guanine nucleotide exchange factor 3 (EPAC1) (AID 1645881);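 also: EPAC1 catalysed release of BODIPY-GDP from Rap1B seen as fluorescence loss; 100% = effect of cAMP agonist control; nearly all actives have a fitted effect of over 75% in size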
# [12] = biological target: Rap guanine nucleotide exchange factor 4 (Homo sapiens) (UniProt Q8WZA2); assay: Confirmatory qHTS for agonist of cAMP-regulated guanine nucleotide exchange factor 4 (EPAC2) (AID 1645884);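 also: nucleotide exchange releases bodipy-GDP from Rap1 and this lowers its fluorescence; % is scaled to controls: 0 for no effect and ±100 for the full control effect; nearly all actives have a fitted effect of over 65% in size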
# [13] = biological target: 3',5'-cyclic-AMP phosphodiesterase 4B (Homo sapiens) (UniProt Q07343); assay: qHTS Assay for Inhibitors of PDE-IV (AID 607; active = well fitted activation curve with a large enough effect in the main read-out, with a control signal flat, not every such curve was filed as active; also: % of control where 0% means no effect)
# Outline: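 HEK293 ACTOne cells with CNG channel (1000/well), endogenous PDE4; membrane potential dye, compounds up to 22.9 uM final. Fluorescence Ex 535/Em 590; RO 20-1724 (100 uM final) as reference.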
# [14] = biological target: Cytochrome P450 2C9 (Homo sapiens) (UniProt P11712); assay: qHTS Assay for Inhibitors and Substrates of Cytochrome P450 2C9 (AID 883); also: potency is read from the fitted curve at half-maximal effect; nearly all actives have a fitted effect of over 60% in size
# Outline: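 Inhibition of CYP2C9 is scored as loss of luminescence, with 57uM sulphaphenazole defining 100% inhibition. Substrate Luciferin-H is used at 100uM, equal to its KM; enzyme at 10nM in 25mM KPO4, 60 min at 37C with NADPH regeneration.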
# [15] = biological target: Lysosomal acid glucosylceramidase (Homo sapiens) (UniProt P04062); assay: Glucocerebrosidase-p2 (AID 348; in the data active = potency below about 10 µM; also: potency is read from the fitted curve at half-maximal effect); conditions: purified GBA, blue fluorogenic substrate, 40 min
# Outline: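 Compounds titrated from 0.6 nM upwards against 0.2 nM enzyme in pH 5.9 citric acid/KH2PO4, taurocholate, tween-20; blue fluorogenic substrate 80 uM, 40 min room temperature, stopped and read Ex 365/Em 440 for AC50.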
# [16] = AP1 Signaling Pathway (AID 357; active = well fitted curve in either direction with a large enough effect, not every such curve was filed as active;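 also: ME-180 reporter cells stimulated with EGF at its EC50 level; % is scaled to controls: 0 for no effect and ±100 for the full control effect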); conditions: ME-180 AP-1-bla reporter, EGF-induced, beta-lactamase ratio, 5 h; at 7.69 µM (top of the series) unless noted
# Outline: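 Modulation of EGF-driven AP-1 transcription was assessed with a beta-lactamase reporter in ME-180 cells. Compound and EC50 EGF were co-incubated 5 hours at 37 °C before 2.5-hour CCF4 loading at room temperature and dual-emission reading.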
# [17] = NFAT Signaling Pathway (AID 444; active = well fitted curve in either direction with a large enough effect, not every such curve was filed as active;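 also: carbachol stimulus at about its EC50 of 1 µM final; % is scaled to controls: 0 for no effect and ±100 for the full control effect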); conditions: Jurkat NFAT-bla M1, carbachol, beta-lactamase ratio, 5 h; at 7.69 µM (top of the series) unless noted
# Outline: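 Read-out: CCF4 FRET ratio (460 nm/530 nm) after 1 h RT dye loading, used for %activity and AC50 from titration series. Cells: Jurkat NFAT-β-lactamase/M1 line, treated with compound plus 1 uM carbachol for 5 h, 37 °C.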
# [18] = Stat Signaling Pathway (AID 446; active = well fitted curve in either direction with a large enough effect, not every such curve was filed as active); conditions: ME-180 SIE beta-lactamase reporter, IL-6 stimulated, 5 h; at 7.69 µM (top of the series) unless noted
# Outline: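 ME-180 cells carrying a SIE-driven beta-lactamase reporter are stimulated with 40 pM IL-6 for 5 h at 37C in the presence of compound. The 460/530 nm FRET substrate ratio is read after 2.5 h at RT. Data are normalised to 300 pM IL-6 and to 125 nM JAK inhibitor controls.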
# [19] = biological target: Dual specificity protein kinase CLK4 (Homo sapiens) (UniProt Q9HAZ1); assay: qHTS Assay for Inhibitors of CDC-like Kinase 4 (ADP-FP Assay) (AID 1795); also: nearly all actives have a fitted effect of over 60% in size; also: potency is read from the fitted curve at half-maximal effect
# Outline: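 Recombinant human Clk4 (6.25 nM) phosphorylated RS repeat peptide (100 uM) with 1 uM ATP in Tris pH 7.5/MgCl2/EGTA/DTT/Triton buffer for one hour. ADP was quantified by Transcreener competitive fluorescence polarization against an ADP calibration curve.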
# [20] = biological target: Dual specificity protein kinase CLK4 (Homo sapiens) (UniProt Q9HAZ1); assay: qHTS Assay for Inhibitors of CDC-like Kinase 4 (Kinase-Glo Assay) (AID 1770); also: nearly all actives have a fitted effect of over 65% in size; also: potency is read from the fitted curve at half-maximal effect
# Outline: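 Recombinant human Clk4 (25 nM) phosphorylated RS repeat peptide (100 uM) with 1 uM ATP in Tris pH 7.5/MgCl2/EGTA/DTT/Triton buffer for 4.5 h at room temperature. Residual ATP was quantified by Kinase-Glo luciferase luminescence.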
# Rap guanine nucleotide exchange factor 4 (Homo sapiens), sequence (Q8WZA2 whole entry, looked up): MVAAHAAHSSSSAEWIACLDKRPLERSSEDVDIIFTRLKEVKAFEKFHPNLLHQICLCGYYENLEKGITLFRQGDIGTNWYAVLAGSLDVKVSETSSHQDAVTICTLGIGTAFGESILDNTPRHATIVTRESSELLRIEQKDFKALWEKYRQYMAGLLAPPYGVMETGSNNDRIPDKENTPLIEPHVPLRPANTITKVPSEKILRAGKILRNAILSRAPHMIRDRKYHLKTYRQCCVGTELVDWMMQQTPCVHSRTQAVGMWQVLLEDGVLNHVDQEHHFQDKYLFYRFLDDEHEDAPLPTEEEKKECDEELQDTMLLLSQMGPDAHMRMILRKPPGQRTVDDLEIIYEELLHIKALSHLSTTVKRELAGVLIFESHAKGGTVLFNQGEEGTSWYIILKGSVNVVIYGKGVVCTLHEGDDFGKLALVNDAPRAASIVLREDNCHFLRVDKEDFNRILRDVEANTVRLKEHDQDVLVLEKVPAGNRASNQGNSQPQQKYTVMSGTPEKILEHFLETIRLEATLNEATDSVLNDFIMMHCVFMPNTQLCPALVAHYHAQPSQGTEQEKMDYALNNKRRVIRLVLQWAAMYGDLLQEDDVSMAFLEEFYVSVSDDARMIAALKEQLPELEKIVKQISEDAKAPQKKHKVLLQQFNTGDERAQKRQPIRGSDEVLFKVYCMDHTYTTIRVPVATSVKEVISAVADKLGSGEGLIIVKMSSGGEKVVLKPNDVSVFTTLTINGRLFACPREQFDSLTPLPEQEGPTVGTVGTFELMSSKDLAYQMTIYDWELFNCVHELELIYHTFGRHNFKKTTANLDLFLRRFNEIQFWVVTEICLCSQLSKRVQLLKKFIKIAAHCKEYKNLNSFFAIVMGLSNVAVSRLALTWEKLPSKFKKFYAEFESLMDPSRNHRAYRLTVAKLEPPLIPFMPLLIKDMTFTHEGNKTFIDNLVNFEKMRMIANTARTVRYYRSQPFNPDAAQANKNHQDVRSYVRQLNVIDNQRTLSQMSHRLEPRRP
# Cytochrome P450 1A2 (Homo sapiens), sequence (P05177 whole entry, looked up): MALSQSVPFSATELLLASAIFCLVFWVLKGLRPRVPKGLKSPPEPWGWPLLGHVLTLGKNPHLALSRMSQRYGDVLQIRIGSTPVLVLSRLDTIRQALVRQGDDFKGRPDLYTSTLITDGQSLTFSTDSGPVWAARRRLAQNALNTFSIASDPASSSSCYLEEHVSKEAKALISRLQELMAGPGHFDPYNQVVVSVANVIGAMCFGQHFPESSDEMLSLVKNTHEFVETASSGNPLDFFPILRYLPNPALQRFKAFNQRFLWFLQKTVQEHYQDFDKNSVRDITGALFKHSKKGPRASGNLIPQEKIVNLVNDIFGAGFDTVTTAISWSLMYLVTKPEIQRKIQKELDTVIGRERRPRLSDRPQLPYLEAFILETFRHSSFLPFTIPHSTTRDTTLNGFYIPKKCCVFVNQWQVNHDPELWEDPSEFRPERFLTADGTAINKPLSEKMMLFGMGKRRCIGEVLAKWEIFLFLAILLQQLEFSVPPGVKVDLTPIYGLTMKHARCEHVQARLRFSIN
# Dual specificity protein kinase CLK4 (Homo sapiens), sequence (Q9HAZ1 whole entry, looked up): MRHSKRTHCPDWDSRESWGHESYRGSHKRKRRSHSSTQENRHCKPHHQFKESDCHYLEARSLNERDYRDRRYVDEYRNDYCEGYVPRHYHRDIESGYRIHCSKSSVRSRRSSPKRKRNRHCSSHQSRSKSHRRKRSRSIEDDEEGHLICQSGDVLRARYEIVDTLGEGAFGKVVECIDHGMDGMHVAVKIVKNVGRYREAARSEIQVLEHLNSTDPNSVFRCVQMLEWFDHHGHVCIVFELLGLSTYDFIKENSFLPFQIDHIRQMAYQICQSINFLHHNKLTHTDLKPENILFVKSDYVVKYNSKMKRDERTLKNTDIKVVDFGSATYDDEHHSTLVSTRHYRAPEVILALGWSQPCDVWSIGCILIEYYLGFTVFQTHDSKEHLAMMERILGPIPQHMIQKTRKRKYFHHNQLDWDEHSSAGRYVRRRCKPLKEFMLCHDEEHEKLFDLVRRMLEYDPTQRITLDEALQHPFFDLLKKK
# Cytochrome P450 2C19 (Homo sapiens), sequence (P33261 whole entry, looked up): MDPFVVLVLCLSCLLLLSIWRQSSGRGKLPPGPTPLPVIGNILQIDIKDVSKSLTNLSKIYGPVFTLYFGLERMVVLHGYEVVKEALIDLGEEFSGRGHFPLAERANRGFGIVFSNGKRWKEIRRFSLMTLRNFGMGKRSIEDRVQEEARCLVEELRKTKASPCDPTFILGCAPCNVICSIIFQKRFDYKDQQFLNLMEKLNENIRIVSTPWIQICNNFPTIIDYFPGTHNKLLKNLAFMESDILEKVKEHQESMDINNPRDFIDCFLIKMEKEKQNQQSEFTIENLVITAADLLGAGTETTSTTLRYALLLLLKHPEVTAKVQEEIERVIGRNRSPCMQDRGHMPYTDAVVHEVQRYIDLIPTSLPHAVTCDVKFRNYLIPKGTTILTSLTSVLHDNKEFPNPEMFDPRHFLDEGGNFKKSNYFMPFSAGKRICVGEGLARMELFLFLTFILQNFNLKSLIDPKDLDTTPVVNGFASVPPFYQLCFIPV
# Lysosomal acid glucosylceramidase (Homo sapiens), sequence (P04062 whole entry, looked up): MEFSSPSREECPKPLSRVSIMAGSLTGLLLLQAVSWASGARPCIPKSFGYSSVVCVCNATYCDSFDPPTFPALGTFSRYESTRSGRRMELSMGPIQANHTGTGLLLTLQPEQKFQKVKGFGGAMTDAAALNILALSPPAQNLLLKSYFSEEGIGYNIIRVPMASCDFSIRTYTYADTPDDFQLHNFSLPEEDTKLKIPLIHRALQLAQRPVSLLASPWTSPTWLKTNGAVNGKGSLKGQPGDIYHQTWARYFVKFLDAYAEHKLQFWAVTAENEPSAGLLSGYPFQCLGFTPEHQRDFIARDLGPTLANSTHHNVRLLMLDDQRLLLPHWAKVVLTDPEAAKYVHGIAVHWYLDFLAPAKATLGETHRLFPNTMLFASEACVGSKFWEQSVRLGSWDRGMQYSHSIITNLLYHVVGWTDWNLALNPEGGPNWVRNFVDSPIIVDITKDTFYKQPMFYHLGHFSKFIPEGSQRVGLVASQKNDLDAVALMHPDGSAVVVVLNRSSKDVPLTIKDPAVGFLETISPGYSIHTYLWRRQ
# Glucocorticoid receptor (Homo sapiens), sequence (P04150 whole entry, looked up, the tested form may be a part): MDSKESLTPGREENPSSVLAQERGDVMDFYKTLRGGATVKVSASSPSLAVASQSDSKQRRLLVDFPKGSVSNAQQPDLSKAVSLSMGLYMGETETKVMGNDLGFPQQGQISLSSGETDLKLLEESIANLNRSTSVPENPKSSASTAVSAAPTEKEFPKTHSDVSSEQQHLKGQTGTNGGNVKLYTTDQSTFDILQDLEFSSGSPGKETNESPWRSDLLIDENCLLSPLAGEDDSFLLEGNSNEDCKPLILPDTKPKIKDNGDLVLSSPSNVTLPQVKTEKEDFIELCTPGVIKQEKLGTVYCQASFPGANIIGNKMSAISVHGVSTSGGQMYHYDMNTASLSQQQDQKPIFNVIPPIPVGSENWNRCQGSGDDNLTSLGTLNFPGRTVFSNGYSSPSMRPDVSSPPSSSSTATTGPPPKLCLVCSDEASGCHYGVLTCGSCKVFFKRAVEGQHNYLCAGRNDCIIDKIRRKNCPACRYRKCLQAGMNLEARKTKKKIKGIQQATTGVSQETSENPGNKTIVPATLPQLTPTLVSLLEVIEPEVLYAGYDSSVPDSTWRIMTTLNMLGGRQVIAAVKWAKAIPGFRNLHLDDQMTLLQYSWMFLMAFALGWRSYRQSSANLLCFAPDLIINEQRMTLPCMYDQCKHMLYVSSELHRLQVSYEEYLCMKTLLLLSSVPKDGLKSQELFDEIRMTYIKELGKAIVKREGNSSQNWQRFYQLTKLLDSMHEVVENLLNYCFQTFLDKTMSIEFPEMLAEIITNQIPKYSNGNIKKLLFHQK
# Rap guanine nucleotide exchange factor 3 (Homo sapiens), sequence (O95398 whole entry, looked up): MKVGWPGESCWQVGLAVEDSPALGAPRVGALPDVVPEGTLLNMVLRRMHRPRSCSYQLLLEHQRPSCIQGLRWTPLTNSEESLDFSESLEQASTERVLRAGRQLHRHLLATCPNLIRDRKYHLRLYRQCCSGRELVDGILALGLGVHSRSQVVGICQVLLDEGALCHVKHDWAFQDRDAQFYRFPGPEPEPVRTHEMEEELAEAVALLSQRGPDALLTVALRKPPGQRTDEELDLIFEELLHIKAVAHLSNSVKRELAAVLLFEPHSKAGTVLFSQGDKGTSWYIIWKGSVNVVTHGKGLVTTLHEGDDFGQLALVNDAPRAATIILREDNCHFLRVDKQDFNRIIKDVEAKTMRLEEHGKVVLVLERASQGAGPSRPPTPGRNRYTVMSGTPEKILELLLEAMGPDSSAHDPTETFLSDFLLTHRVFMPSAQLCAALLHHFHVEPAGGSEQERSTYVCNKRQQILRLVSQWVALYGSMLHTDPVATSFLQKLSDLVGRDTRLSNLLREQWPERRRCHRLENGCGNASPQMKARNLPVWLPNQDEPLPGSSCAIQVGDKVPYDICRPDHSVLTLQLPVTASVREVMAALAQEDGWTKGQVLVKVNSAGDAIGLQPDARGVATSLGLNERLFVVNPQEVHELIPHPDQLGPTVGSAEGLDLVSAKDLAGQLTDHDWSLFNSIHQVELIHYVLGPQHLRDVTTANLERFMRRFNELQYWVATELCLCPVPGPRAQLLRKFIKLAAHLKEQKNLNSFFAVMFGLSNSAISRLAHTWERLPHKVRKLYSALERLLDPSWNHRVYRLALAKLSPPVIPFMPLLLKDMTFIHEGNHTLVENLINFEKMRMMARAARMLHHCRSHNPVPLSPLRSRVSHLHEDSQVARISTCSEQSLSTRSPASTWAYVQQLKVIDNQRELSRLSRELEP
SMILES,Potency [1],Potency [2],Potency [3],Potency [4],Potency [5],Potency [6],Potency [7],Potency [8],Potency [9],outcome [10],Potency [11],Potency [12],Potency [13],Potency [14],Potency [15],"activity change, negative = inhibition [16]","activity change, negative = inhibition [17]","activity, negative = inhibition [18]",Potency [19],Potency [20]
COc1ccc(CNc2ccnc(-c3cccc(C#N)c3)n2)c(OC)c1,2.51 µM (active),> 46 µM,> 46 µM,inactive,2 µM (active),inactive,3.98 µM (active),10 µM (active),inactive,inactive,inactive,inactive,–,–,–,–,–,–,–,–
COc1c(O)cc2oc3cc(O)c(CC=C(C)C)c(O)c3c(=O)c2c1CC=C(C)C,31.6 µM (active),–,> 20.6 µM,inactive,inactive,inactive,10 µM (active),–,–,inactive,–,–,inactive,5.01 µM (active),–,–,–,–,–,–
COc1ccc(C(=O)N2CCC[C@@]3(CCN(Cc4cc(C(F)(F)F)cc(C(F)(F)F)c4)C3)C2)cc1,inactive,–,> 46 µM,inactive,3.16 µM (active),inactive,–,–,–,inactive,inactive,inactive,inactive,–,> 11.4 µM,16.8%,-5.26%,-1.38%,–,–
CN(C)c1ncnc2ccc(-c3ccccc3C(F)(F)F)cc12,0.631 µM (active),> 46 µM,> 46 µM,inactive,–,inactive,3.98 µM (active),–,inactive,inactive,inactive,inactive,–,–,> 11.4 µM,0.8%,20.6%,-12.7%,inactive,–
CCNc1ncc2nc(-c3ccccc3)c(=O)n(C)c2n1,0.398 µM (active),> 9.22 µM,> 46 µM,inactive,–,–,–,inactive,inactive,inactive,–,–,–,–,> 11.4 µM,-13.4%,-7.59%,-9.07%,inactive,inactive
COCCNc1ccnc(-c2ccccc2C)n1,12.6 µM (active),> 46 µM,> 46 µM,inactive,–,–,–,inactive,inactive,inactive,–,–,inactive,–,> 11.4 µM,-9.97%,3.48%,15.6%,inactive,inactive
COc1ccc(-n2c(=O)c(CCc3ccccc3)nc3cncnc32)cc1,25.1 µM (active),> 9.22 µM,> 46 µM,inactive,–,–,–,inactive,inactive,inactive,–,–,–,–,> 11.4 µM,-15.2%,-3.92%,-3.17%,inactive,inactive
COc1ncc2nc(-c3ccc(F)cc3)c(=O)n(CCc3ccccc3)c2n1,0.398 µM (active),> 9.22 µM,> 46 µM,inactive,–,–,–,inactive,inactive,inactive,–,–,inactive,–,> 11.4 µM,-6.05%,-8.98%,-5.82%,inactive,inactive
COc1ccc(C(=O)N2CCC3(CCN(Cc4cc(C(F)(F)F)cc(C(F)(F)F)c4)CC3)CC2)cc1,inactive,–,> 46 µM,inactive,–,inactive,–,–,–,inactive,inactive,inactive,inactive,–,> 11.4 µM,7.47%,19.2%,-6.24%,–,–
COCCn1c(=O)c(-c2ccc(Cl)cc2)nc2cnc(N3CCOCC3)nc21,1 µM (active),> 9.22 µM,> 46 µM,inactive,–,–,–,inactive,inactive,inactive,–,–,inactive,–,> 11.4 µM,9.82%,7.69%,9.52%,inactive,inactive
COc1cccc(-c2nc(NCc3ccc(OC)cc3OC)c3ccccc3n2)c1,–,> 46 µM,> 46 µM,inactive,–,–,–,inactive,–,inactive,inactive,inactive,–,–,–,-5.61%,-23.1%,-8.78%,inactive,inactive
COc1cccc(-c2nccc(NCc3cccs3)n2)c1,0.2 µM (active),> 46 µM,> 46 µM,inactive,5.01 µM (active),inactive,–,8.91 µM (active),–,inactive,inactive,inactive,inactive,–,> 11.4 µM,-9.78%,15.4%,-0.369%,10 µM (active),8.91 µM (active)
COc1cccc(Cn2c(=O)c(-c3cccs3)nc3cnc(Nc4cccc(OC)c4)nc32)c1,2.51 µM (active),> 9.22 µM,> 46 µM,inactive,–,inactive,–,–,–,inactive,–,–,–,–,–,-17.2%,–,26.3%,–,–
